Laboratory results: PubChem BioAssay (NCATS)
“And” between values parts separate entries of the source, which are not always exact repeats. Equal entries are not always repeated. A number with no mark means an inactive call. Records with an inconclusive call do not appear. A call without a number means that no potency is given here. The source made the active and inactive calls. Unless noted, calls follow the shape of the dose curve; as a rule, active = well fitted curve in the direction sought with a large enough effect; inconclusive = small, poorly fitted or top-dose-only effect, or another doubt; inactive = no such curve, though single readings can be large; an effect the other way counts as inactive or inconclusive.

Assays:
[1] = Cell Viability - HepG2 (AID 433; calls by dose curve;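 also: potency is read from the fitted curve at half-maximal effect; cells exposed to compound for 40 hours; potency for ATP loss meaning cytotoxicity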); settings: qHTS
In short: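 Read-out is luciferase-based quantitation of cellular ATP as a measure of viable HepG2 cells after 40 h treatment at 37 °C. Signal decrease is scaled between DMSO-only and 100 uM tamoxifen controls, with AC50 fitted by the Hill equation.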

[2] = Cell Viability - NIH 3T3 (AID 541); settings: NIH 3T3 cell viability, qHTS; activity change, negative = cytotoxicity: at 92.2 µM (top of the series);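 also: cells exposed to compound for 40 hours; nearly all actives have a fitted effect of over 25% in size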; also: potency is read from the fitted curve at half-maximal effect
In short: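 Intracellular ATP (CellTiter-Glo luminescence, 20 min at room temperature) measured after 40 hr compound exposure at 37 °C of 1000 NIH 3T3 mouse fibroblasts/well in complete medium; AC50 derived by Hill-equation modelling of qHTS concentration-response curves.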

[3] = Cell Viability - H-4-II-E (AID 543);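 also: cells exposed to compound for 40 hours; nearly all actives have a fitted effect of over 35% in size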
In short: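 CellTiter-Glo luminescence (intracellular ATP) measured after 40 h compound exposure at 37 °C in H-4-II-E rat hepatoma cells seeded at 1500/well. Values are AC50s fitted with the standard Hill equation.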

[4] = Cell Viability - SH-SY5Y (AID 544); settings: SH-SY5Y neuroblastoma cell viability; viability change, negative = cytotoxic: at 92.2 µM (top of the series);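 also: cells exposed to compound for 40 hours; nearly all actives have a fitted effect of over 55% in size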
In short: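 Cytotoxicity measured via ATP-dependent luciferase luminescence (CellTiter-Glo) following 40 h, 37 °C exposure of 1500 SH-SY5Y cells per well. Concentration-response data were fitted with the standard Hill equation to give AC50.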

[5] = Cell Viability - LYMP2-001 (AID 921); also: nearly all actives have a fitted effect of over 70% in size
In short: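 Steps: seed 2500 lymphoblastoid cells/well; 5 hr, 37 C; add compound; 24 hr, 37 C; CellTiter-Glo reagent, 30 min room temperature; read luminescence. Concentration-response modeled by Hill equation for AC50.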

[6] = Cell Viability - LYMP1-003 - Assay at 40 hr (AID 964); also: nearly all actives have a fitted effect of over 60% in size
In short: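 Viability is taken as cellular ATP, read by CellTiter-Glo luminescence after 40 h of compound exposure at 37 C. Cells: human lymphoblastoid line LYMP1-003 at 2500/well; AC50 values derived by Hill-equation fitting of concentration-response data.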

[7] = Cell Viability - LYMP2-003 (AID 965);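 also: cells exposed to compounds for 24 h before reading; nearly all actives have a fitted effect of over 50% in size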
In short: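 Seed 2500 lymphoblastoid cells/well; incubate 5 hr, 37 C; add compounds; incubate 24 hr, 37 C; add CellTiter-Glo, 30 min RT; read luminescence. AC50 from Hill fit.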

[8] = Cell Viability - LYMP2-015 (AID 971); also: nearly all actives have a fitted effect of over 55% in size
In short: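 Cytotoxicity readout: decrease in intracellular ATP (CellTiter-Glo luminescence) in 2500 LYMP2-015 lymphoblastoid cells/well after 24 h compound exposure at 37 C. Concentration-response data fitted with the standard Hill equation to give AC50.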

[9] = Cell Viability - LYMP2-021 (AID 974); also: nearly all actives have a fitted effect of over 55% in size
In short: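 AC50 values come from Hill-equation fits to CellTiter-Glo luminescence (ATP content), read after 24 hour compound exposure at 37 C of 2500 LYMP2-021 lymphoblastoid cells/well; tetraoctylammonium bromide as positive control.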

[10] = Cell Viability - LYMP2-010 (AID 981); also: nearly all actives have a fitted effect of over 55% in size
In short: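 CellTiter-Glo ATP luminescence measured cytotoxicity after 24 h compound exposure at 37 C. LYMP2-010 cells were seeded at 2500/well, with tetraoctylammonium bromide as control; concentration-response curves gave AC50 values by the Hill equation.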

[11] = Cell Viability - LYMP2-012 (AID 982)
[12] = Cell Viability - LYMP2-016 (AID 984); also: nearly all actives have a fitted effect of over 55% in size
In short: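 Cells were seeded at 2500 per well and rested 5 hr before a 24 hr compound exposure at 37 C. Viability was then gauged as cellular ATP by luciferase luminescence, with AC50 values fitted to the Hill equation.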

[13] = Cell Viability - LYMP2-020 (AID 986); also: nearly all actives have a fitted effect of over 55% in size
In short: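 Cytotoxicity in qHTS format: luminescent ATP readout from CellTiter-Glo after 24 h compound exposure at 37 C in complete medium. LYMP2-020 lymphoblastoid cells were seeded at 2500/well; concentration-response data fitted to the Hill equation for AC50.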

[14] = Cell Viability - LYMP1-002 - Assay at 40 hr (AID 994); also: nearly all actives have a fitted effect of over 60% in size
In short: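 Cytotoxicity was read as loss of cellular ATP (CellTiter-Glo luminescence) after 40 hr compound exposure at 37 C of 2500 LYMP1-002 lymphoblastoid cells per well. Concentration-response data were fitted with the standard Hill equation to give AC50.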

[15] = molecular target: Retinoic acid receptor RXR-alpha (Homo sapiens) (UniProt P19793); assay: qHTS assay for small molecule agonists of retinoid X receptor alpha signaling (AID 588544; calls by dose curve)
Sequence of Retinoic acid receptor RXR-alpha (Homo sapiens) (P19793 whole entry, looked up): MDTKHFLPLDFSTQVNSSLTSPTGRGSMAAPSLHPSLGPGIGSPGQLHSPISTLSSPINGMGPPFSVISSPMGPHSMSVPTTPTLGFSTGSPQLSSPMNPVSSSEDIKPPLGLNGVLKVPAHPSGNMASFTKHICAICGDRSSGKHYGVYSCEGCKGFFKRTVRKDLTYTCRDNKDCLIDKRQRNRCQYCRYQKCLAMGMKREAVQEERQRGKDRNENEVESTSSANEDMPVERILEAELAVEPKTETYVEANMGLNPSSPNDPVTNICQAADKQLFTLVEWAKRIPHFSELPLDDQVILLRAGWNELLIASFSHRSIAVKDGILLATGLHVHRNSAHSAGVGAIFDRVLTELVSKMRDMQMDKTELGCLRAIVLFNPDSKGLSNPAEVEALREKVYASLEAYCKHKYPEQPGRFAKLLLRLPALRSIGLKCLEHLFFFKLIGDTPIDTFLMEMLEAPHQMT

[16] = molecular target: Retinoic acid receptor RXR-alpha (Homo sapiens) (UniProt P19793); assay: qHTS assay for small molecule antagonists of retinoid X receptor alpha signaling (AID 588546; active = well fitted inhibition curve with a large enough effect in the signal ratio, with a control signal flat, not every such curve was filed as active; the % refers to the signal ratio;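 also: cells stimulated with 9-cis-retinoic acid as agonist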); settings: HEK293T RXRa-UAS-bla, beta-lactamase ratio, antagonist mode
In short: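 Beta-lactamase reporter inhibition, read as CCF4 fluorescence ratio (ex 405, em 460/530 nm) after 2 h at RT. HEK293T UAS-bla cells, 2500/well, were stimulated with 9-cis-RA at 500 or 100 nM final alongside test compound for 18 h at 37 C.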

[17] = qHTS assay for small molecule agonists of the antioxidant response element (ARE) signaling pathway measured by Nrf2-dependant transcriptional activity (AID 720636; active = well fitted curve in the direction sought with a large enough effect in the repeat runs; an effect the other way counts as inactive or inconclusive;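 also: HepG2 cells with an ARE-driven luciferase reporter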)
In short: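 Reporter gene assay, HepG2 ARE-luc: 16 hr compound, 37 C, 5% CO2; read-out luciferase luminescence.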

[18] = qHTS assay for small molecule activators of the human pregnane X receptor (PXR) signaling pathway (AID 720659; call rule not given here)
[19] = Cell Viability - LYMP2-017 (AID 972); also: nearly all actives have a fitted effect of over 55% in size
In short: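 CellTiter-Glo luminescence (cellular ATP, 30 min RT) measured cytotoxicity after 24 hr compound treatment at 37 C. Cells were a human lymphoblastoid line, LYMP2-017, plated at 2500/well and incubated 5 hr first; concentration-response fitted with Hill equation for AC50.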

[20] = Cell Viability - LYMP2-006 (AID 978); also: nearly all actives have a fitted effect of over 60% in size
In short: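 Cells are seeded at 2500 per well and rested 5 hr at 37 C. Compounds are added across a concentration series for 24 hr at 37 C, after which ATP is quantified by luciferase luminescence.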

C=CC(=O)OCCN(C)C
Potency [1]: > 92 µM | Potency [2]: inactive | Potency [3]: inactive | Potency [4]: inactive | Potency [5]: inactive | Potency [6]: inactive | Potency [7]: inactive | Potency [8]: inactive | Potency [9]: inactive | Potency [10]: inactive | Potency [11]: inactive | Potency [12]: inactive | Potency [13]: inactive | Potency [14]: inactive | outcome [15]: inactive | max response [16]: 5.11% | Potency [17]: inactive | outcome [18]: inactive

Cc1ccc2c(c1N)C(=O)c1ccccc1C2=O
Potency [2]: 25.1 µM (active) | Potency [5]: inactive | Potency [7]: inactive | Potency [8]: inactive | Potency [19]: inactive | Potency [9]: inactive | Potency [10]: inactive | Potency [12]: inactive | Potency [13]: inactive | Potency [14]: inactive

ClP(Cl)(Cl)(Cl)Cl
Potency [1]: > 92 µM | Potency [2]: inactive | Potency [3]: inactive | Potency [5]: inactive | Potency [6]: inactive | Potency [7]: inactive | Potency [8]: inactive | Potency [19]: inactive | Potency [20]: inactive | Potency [11]: inactive | Potency [12]: inactive | Potency [13]: inactive | max response [16]: -15.7% | Potency [17]: inactive | outcome [18]: inactive

O=[N+]([O-])c1ccc(Cl)cc1
Potency [1]: > 92 µM | Potency [3]: inactive | Potency [4]: inactive | Potency [5]: inactive | Potency [6]: inactive | Potency [7]: inactive | Potency [8]: inactive | Potency [19]: inactive | Potency [9]: inactive | Potency [20]: inactive | Potency [12]: inactive | Potency [13]: inactive | Potency [14]: inactive | outcome [15]: inactive | Potency [17]: inactive | outcome [18]: inactive

C=COC(C)=O
Potency [1]: > 92 µM | Potency [2]: inactive | Potency [3]: inactive | Potency [5]: inactive | Potency [6]: inactive | Potency [8]: inactive | Potency [19]: inactive | Potency [9]: inactive | Potency [20]: inactive | Potency [10]: inactive | Potency [13]: inactive | Potency [14]: inactive | outcome [15]: inactive | max response [16]: -3.99% | Potency [17]: inactive | outcome [18]: inactive

Cc1ccc(N=C=O)cc1N=C=O
Potency [1]: > 92 µM | Potency [2]: inactive | Potency [3]: inactive | Potency [4]: inactive | Potency [5]: inactive | Potency [6]: inactive | Potency [7]: inactive | Potency [8]: inactive | Potency [19]: inactive | Potency [9]: inactive | Potency [10]: inactive | Potency [11]: inactive | Potency [12]: inactive | Potency [13]: inactive | Potency [14]: inactive | outcome [15]: inactive | max response [16]: 6.03% and 0.743% | Potency [17]: inactive | outcome [18]: inactive
